About 83,000 compounds went through this panel and 20% of them were active in at least one assay; those are over-represented in the sample as a whole.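 Cells were grown in 96-well plates and exposed to the test compound at a single concentration for 48 hours; results are reported as percent growth, with values below 10 considered active.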 Unmarked numbers belong to inactive results. The source made the active and inactive calls.
How the values were obtained:
Test in all cases: NCI-60 one-dose screen, 48 h (100 = growth as untreated, 0 = no growth, -100 = all killed)
Conditions in all cases: 10 µM unless noted
NCI-H23 lung = tested on: NCI-H23 lung
NCI-H226 lung = tested on: NCI-H226 lung
NCI-H322M lung = tested on: NCI-H322M lung
HOP-62 NSCLC = tested on: HOP-62 NSCLC
NCI-H460 lung = tested on: NCI-H460 lung
HOP-92 NSCLC = tested on: HOP-92 NSCLC
NCI-H522 lung = tested on: NCI-H522 lung
A549/ATCC NSCLC = tested on: A549/ATCC NSCLC
786-0 renal = tested on: 786-0 renal
COLO 205 colon = tested on: COLO 205 colon
DU-145 prostate = tested on: DU-145 prostate
K-562 leukemia = tested on: K-562 leukemia
MALME-3M melanoma = tested on: MALME-3M melanoma
MDA-MB-231 breast = tested on: MDA-MB-231 breast
RXF 393 renal = tested on: RXF 393 renal
SF-268 CNS = tested on: SF-268 CNS
SF-295 CNS = tested on: SF-295 CNS
SF-539 CNS = tested on: SF-539 CNS
UACC-257 melanoma = tested on: UACC-257 melanoma
M14 melanoma = tested on: M14 melanoma

SMILES | growth (NCI-H23 lung) | growth (NCI-H226 lung) | growth (NCI-H322M lung) | growth (HOP-62 NSCLC) | growth (NCI-H460 lung) | growth (HOP-92 NSCLC) | growth (NCI-H522 lung) | growth (A549/ATCC NSCLC) | growth (786-0 renal) | growth (COLO 205 colon) | growth (DU-145 prostate) | growth (K-562 leukemia) | growth (MALME-3M melanoma) | growth (MDA-MB-231 breast) | growth (RXF 393 renal) | growth (SF-268 CNS) | growth (SF-295 CNS) | growth (SF-539 CNS) | growth (UACC-257 melanoma) | growth (M14 melanoma)
O=S(=O)(Nc1cc(Sc2nc3ccccc3s2)c(O)c2ccccc12)c1ccc2ccccc2c1 | 76.3% | 94.1% | 94.9% | 102% | 99.7% | 109% | 83% | 99.9% | 111% | 101% | 101% | -35.7% (active) | 102% | 71.1% | 104% | 95.4% | 87.7% | 106% | 99.8% | 109%
CN1C(=O)N2CN3CCCN(C3)CN3C(=S)NC1C23 (stereo not given) | 103% | 99.6% | 105% | 104% | 105% | 98.7% | 95% | 87% | 102% | 117% | 103% | 97.1% | 112% | 104% | 109% | 99.8% | 105% | 103% | 87.6% | 107%
COC(=O)[C@]1(C)CCC[C@]2(C)[C@H]3C[C@@H]4[C@H]5[C@@H]6CC/C(=N\OCC/C(N)=N/O)[C@H]5[C@@]3(CC[C@H]21)CC4(C(C)C)O6 | 73.4% | 83.7% | 82.2% | 80.8% | 67.5% | 65% | 54.7% | 71.8% | 86.2% | 72.1% | 71.5% | 79.3% | 82.1% | 61.2% | 42.5% | 72.9% | 72.7% | 79.2% | 80.4% | 72.6%
COC(=O)/C=C1/SC(=NCc2ccccc2)N(CCc2c[nH]c3ccccc23)C1=O | 87.2% | 109% | 98.9% | 102% | 91.8% | 74.6% | 77.1% | 93.1% | 89.4% | 98.7% | 72.5% | 48.5% | 108% | 91% | 81.9% | 90.3% | 89.9% | 105% | 81.6% | 80.5%
COc1ccc(Cl)cc1Nc1nc(C(F)(F)F)ccc1C(=O)N/N=C/c1ccc([N+](=O)[O-])cc1 | 18% | 13.6% | -1.09% (active) | 11.4% | 0.872% (active) | -47.7% (active) | -8.55% (active) | 6.02% (active) | 8.42% (active) | 9.91% (active) | 12.8% | 2.07% (active) | 11.5% | -14.9% (active) | 13% | 15.3% | -52% (active) | 10.8% | -3.41% (active) | 36.2%
CN(C)CCCC1(c2ccc(F)cc2)OCc2cc(-c3csc4ccccc34)ccc21 (stereo not given) | 48.2% | 87.3% | 27% | 39.2% | -89.9% (active) | 26.4% | 7.99% (active) | 24.4% | 52.8% | -67.8% (active) | -0.822% (active) | -31.8% (active) | -92.1% (active) | 10.6% | 4.01% (active) | 38.6% | -52% (active) | -81.7% (active) | -48% (active) | -57% (active)

Source: PubChem BioAssay (NCI)
